Some test systems named below: DU-145 prostate; K-562 leukemia; MALME-3M melanoma; MDA-MB-231 breast; RXF 393 renal; SF-268 CNS; SF-295 CNS; SF-539 CNS; UACC-257 melanoma; M14 melanoma; HCT-15 colon; HT29 colon; SNB-75 CNS; SNB-19 CNS; U251 CNS; PC-3 prostate; SK-MEL-5 melanoma; UACC-62 melanoma; LOX IMVI melanoma; SK-MEL-28 melanoma.
Holding throughout (assay): NCI-60 one-dose screen, 48 h (100 = growth as untreated, 0 = no growth, -100 = all killed)
What all share (conditions): 10 µM unless noted

About 83,000 compounds went through this panel and 20% of them were active in at least one assay; those are over-represented in the sample as a whole.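 Compound tested at a single concentration for 48 hours in 96-well plates; a percent growth value below 10 was scored as active.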 Values without a mark were called inactive. The source made the active and inactive calls.

As to `CCN(CC)CCS(=O)(=O)CCNc1ccnc2cc(Cl)ccc12`, the growth was -24% (active) in the test on DU-145 prostate; 7.87% (active) in the test on K-562 leukemia; 1.04% (active) in the test on MALME-3M melanoma; -2.95% (active) in the test on MDA-MB-231 breast; -17.2% (active) in the test on RXF 393 renal; 4.55% (active) with SF-268 CNS. The growth is 25.9% in the test with SF-295 CNS; -2.68% (active) with SF-539 CNS; 59% with UACC-257 melanoma; -10.5% (active) with M14 melanoma; 10.1% in the test on HCT-15 colon; -21.1% (active) in the test with HT29 colon. In addition, the growth in the test on SNB-75 CNS was 9.48% (active); with SNB-19 CNS it was 70%; in the test with U251 CNS, -4.39% (active); in the test with PC-3 prostate, 33%; with SK-MEL-5 melanoma, 29.5%; with UACC-62 melanoma, 29.7%. Moreover, the values for the growth with LOX IMVI melanoma and with SK-MEL-28 melanoma were 11.3% and 49.5%, respectively.
For `CCN1CCN(CC(=O)Nc2nc3ccc(NCc4ccc(Cl)cc4)cc3s2)CC1`, the growth is 89.6% in the test with DU-145 prostate; 2.71% (active) in the test with K-562 leukemia; 0.984% (active) with MALME-3M melanoma; 51.9% in the test on MDA-MB-231 breast; 51.2% in the test with RXF 393 renal; 71% in the test with SF-268 CNS. The growth in the test on SF-295 CNS was 81.6%; in the test on SF-539 CNS it was 64.3%; in the test on UACC-257 melanoma it was 7.11% (active); in the test on M14 melanoma, -76.6% (active); in the test on HCT-15 colon it was 0.991% (active); in the test on HT29 colon, 19.6%. Further, the growth is 103% with SNB-75 CNS; 79.6% in the test on SNB-19 CNS; 58.2% in the test with U251 CNS; 52.7% with PC-3 prostate; -37.9% (active) with SK-MEL-5 melanoma; -12% (active) with UACC-62 melanoma. In addition, the growth is 16.9% with LOX IMVI melanoma and 24.7% with SK-MEL-28 melanoma.
With `C=C(C)[C@@H]1CC[C@]2(C)[C@H](CC[C@@H]3[C@@H]([C@@](C)(O)CCC=C(C)C)CC[C@]32C)[C@@]1(C)CCC(=O)N1CCN(C)CC1`, the growth with DU-145 prostate is -80% [100 µM] (active); in the test on K-562 leukemia it was 1.77% [100 µM] (active); in the test on MALME-3M melanoma, -89.6% [100 µM] (active); in the test on MDA-MB-231 breast, -95.8% [100 µM] (active); with RXF 393 renal it was -93.7% [100 µM] (active); with SF-268 CNS, -79.4% [100 µM] (active). The growth was -88.7% [100 µM] (active) with SF-295 CNS; -94% [100 µM] (active) in the test with SF-539 CNS; -59.9% [100 µM] (active) in the test with UACC-257 melanoma; -70.5% [100 µM] (active) in the test on M14 melanoma; -92.8% [100 µM] (active) in the test with HCT-15 colon; -70.8% [100 µM] (active) with HT29 colon. In addition, the growth in the test on SNB-75 CNS is -92.5% [100 µM] (active); in the test with SNB-19 CNS, -95.3% [100 µM] (active); with U251 CNS it was -78.6% [100 µM] (active); in the test on PC-3 prostate it was -61.8% [100 µM] (active); with SK-MEL-5 melanoma, -99.1% [100 µM] (active); with UACC-62 melanoma, -95.2% [100 µM] (active). For the same compound, the results for the growth in the test on LOX IMVI melanoma and in the test on SK-MEL-28 melanoma were -100% [100 µM] (active) and -92.1% [100 µM] (active), respectively.
As for `CCOC(=O)c1nn(C2CCCCO2)c2ccc(NC(=O)CN3CCOCC3)cc12` (stereo not given), the growth was 107% in the test with DU-145 prostate; 90.4% with K-562 leukemia; 104% with MALME-3M melanoma; 102% in the test on MDA-MB-231 breast; 122% in the test with RXF 393 renal; 97.5% in the test with SF-268 CNS. Also, the growth is 101% with SF-295 CNS; 98.1% in the test on SF-539 CNS; 98.8% in the test on UACC-257 melanoma; 102% with M14 melanoma; 106% in the test on HCT-15 colon; 116% in the test with HT29 colon. The growth is 80.7% with SNB-75 CNS; 98.8% in the test on SNB-19 CNS; 97.9% in the test with U251 CNS; 107% in the test with PC-3 prostate; 102% in the test on SK-MEL-5 melanoma; 102% in the test on UACC-62 melanoma. The figures for the growth with LOX IMVI melanoma and in the test on SK-MEL-28 melanoma were 98.2% and 109%, respectively.
Turning to `Cc1cc(C)c(S(=O)(=O)/N=c2/n(-c3ccccc3)nc3n2CCN3C2=NCCN2)c(C)c1`, the growth in the test with DU-145 prostate was 98%; in the test with K-562 leukemia it was 38.9%; in the test on MALME-3M melanoma, 50.7%; in the test on MDA-MB-231 breast it was 67.7%; in the test with RXF 393 renal it was 54.9%; in the test on SF-268 CNS, 81.4%. The growth in the test with SF-295 CNS was 95.8%; in the test on SF-539 CNS, 88.8%; with UACC-257 melanoma, 92%; with M14 melanoma it was 98.9%; with HCT-15 colon it was 90.1%; in the test on HT29 colon, 58%. For the same compound, the growth in the test on SNB-75 CNS is 74.3%; in the test on SNB-19 CNS it was 91.5%; with U251 CNS, 76.4%; in the test on PC-3 prostate, 69.5%; with SK-MEL-5 melanoma, 60.4%; with UACC-62 melanoma it was 88.8%. In addition, the values for the growth in the test with LOX IMVI melanoma and in the test with SK-MEL-28 melanoma were 73.3% and 82.3%, respectively.
Regarding `CCOc1ccc(/C=C(\C#N)c2cc3ccccc3[nH]2)cc1`, the growth was 81% with DU-145 prostate; 15.3% in the test with K-562 leukemia; 60% in the test with MALME-3M melanoma; 71.9% in the test on MDA-MB-231 breast; 58.6% in the test with RXF 393 renal; 84.2% in the test on SF-268 CNS. Also, the growth with SF-295 CNS is 58.3%; with SF-539 CNS it was 68.3%; in the test on UACC-257 melanoma, 79.2%; with M14 melanoma it was 39%; in the test on HCT-15 colon, 28.8%; with HT29 colon, 13.8%. In addition, the growth was 67.1% in the test on SNB-75 CNS; 80.2% in the test with SNB-19 CNS; 41.7% in the test with U251 CNS; 68.2% in the test on PC-3 prostate; 72.2% in the test with SK-MEL-5 melanoma; 43.9% in the test with UACC-62 melanoma. Also, the figures for the growth in the test with LOX IMVI melanoma and with SK-MEL-28 melanoma were 46.4% and 69.7%, respectively.
With `O=C1CC(c2ccc3c(c2)OCO3)Nc2ccccc21` (stereo not given), the growth is 7.64% (active) with DU-145 prostate; 12.4% in the test with K-562 leukemia; 46% in the test with MALME-3M melanoma; 38.9% in the test on MDA-MB-231 breast; -22% (active) with RXF 393 renal; 43.1% in the test on SF-268 CNS. Moreover, the growth with SF-295 CNS was 4.53% (active); in the test with SF-539 CNS, 0.134% (active); with UACC-257 melanoma, 42.3%; in the test with M14 melanoma, -15.8% (active); in the test on HCT-15 colon, 22%; in the test on HT29 colon it was 4.29% (active). For the same compound, the growth is 7.16% (active) in the test on SNB-75 CNS; 33.2% in the test with SNB-19 CNS; 15% in the test on U251 CNS; 16.8% in the test with PC-3 prostate; 18.9% with SK-MEL-5 melanoma; 20.1% in the test on UACC-62 melanoma. For the same compound, the growth was 37.4% in the test with LOX IMVI melanoma and 47.5% with SK-MEL-28 melanoma.
Take `O=C1NC(=O)C(Cc2ccc(OCc3ccc(-c4cc(F)c(F)c(F)c4)cc3)cc2)S1` (stereo not given): the growth in the test on DU-145 prostate is 95.1%; in the test with K-562 leukemia, 65%; in the test on MALME-3M melanoma, 93%; in the test on MDA-MB-231 breast, 76.7%; with RXF 393 renal, 102%; in the test with SF-268 CNS, 78.5%. The growth was 85.7% with SF-295 CNS; 85% in the test on SF-539 CNS; 90.7% in the test with UACC-257 melanoma; 94.8% with M14 melanoma; 88.2% in the test on HCT-15 colon; 107% in the test with HT29 colon. Moreover, the growth is 83.2% in the test on SNB-75 CNS; 93.5% in the test with SNB-19 CNS; 86.1% with U251 CNS; 71.4% in the test on PC-3 prostate; 76.5% in the test with SK-MEL-5 melanoma; 56.2% with UACC-62 melanoma. Also, the growth is 77.4% in the test with LOX IMVI melanoma and 102% in the test with SK-MEL-28 melanoma.

The values are drawn from PubChem BioAssay (NCI).
